# Measured values reported in PubChem BioAssay AID686979 (National Center for Advancing Translational Sciences (NCATS), 2013).
# Hit rate of the full screen: of about 420,000 compounds, about 50,000 (12%) were called active. Another 26% or so got no clear call; they are omitted. This is one part of a sample in which actives are shown more often than they occur. A number with no mark means an inactive call. The call rests on the fitted dose curve; in most records, active means well fitted inhibition curve with a large enough effect; inconclusive means small, poorly fitted or top-dose-only effect; inactive means flat fitted curve, though single readings scatter.
# Test: qHTS for Inhibitors of human tyrosyl-DNA phosphodiesterase 1 (TDP1): qHTS in cells in presence of CPT; further: nearly all actives have a fitted effect of over 55% in size
# Conditions: chicken DT40 Tdp1-/-;hTDP1 cells + 20 nM CPT, ATP luminescence, 48 h; series mostly up to 46.2 µM; activity change, negative = growth inhibition: at the top concentration
# Summary of the method: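 Chicken DT40 Tdp1-/- cells complemented with human TDP1, 400 cells/well, exposed to compounds plus 20 nM camptothecin for at least 48 h at 37 C; viability read as ATP content by CellTiter-Glo luminescence.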
# On the % scale 0 is the no-effect control and ±100 the full control effect; potency means the concentration at half of the fitted maximal effect.
SMILES,"activity change, negative = growth inhibition",Potency
O=C1NC(c2ccccc2)Cc2ccncc21 (stereo unspecified),-1.24%,–
CCC(C)(C)NC(=O)C1c2ccccc2Oc2ccccc21,1.24%,–
Cc1cc(NC(=O)CSc2nc3ccccc3n2CC(C)C)no1,0.712%,–
CCOC(=O)C1CCCN(S(=O)(=O)c2ccc3c(c2)C(C)(C)C(=O)N3C)C1 (stereo unspecified),-2.23%,–
COc1ccc(OC)c(/C(C)=N\NC(=O)c2cc3cc(Cl)ccc3n2C)c1,–,5.8 µM (active)
CCc1ccc(NC(=O)C2CCCN2S(=O)(=O)c2ccc3nc(-c4ccccc4)[nH]c3c2)cc1 (stereo unspecified),–,23.1 µM (active)
COc1cc(OC)cc(C(=O)N[C@H](C(=O)Nc2nc3ccccc3[nH]2)C(C)C)c1,–,1.64 µM (active)
O=S(=O)(c1cccc2nonc12)N1CCN(c2cccc(Cl)c2)CC1,-28.1%,–
CCOC(=O)c1cc2c(=O)n3ccccc3nc2n(CC2CCCO2)c1=NC(=O)c1ccccc1F (stereo unspecified),-14.2%,–
COc1ccccc1CNC(=O)c1ccc(CS(=O)(=O)c2ccccc2)o1,-0.755%,–
COCC1CCCN(Cc2nc(-c3ccc4c(c3)OCO4)no2)C1 (stereo unspecified),9.31%,–
CNC(=O)c1ccc(CN(C)C(=O)c2cc(C3CC3)nc3c2cnn3C(C)C)cc1,-22.5%,–
CCOc1ccc(C2c3[nH]c4ccccc4c3CCN2Cc2cccn2-c2ncccn2)cc1 (stereo unspecified),–,20.6 µM (active)
NS(=O)(=O)c1cccc(NC(=O)CC23CC4CC(CC(Br)(C4)C2)C3)c1,-5.01%,–
N#Cc1ccc(OCC(=O)Nc2nc(-c3ccccn3)cs2)cc1,–,1.64 µM (active)
CCC(=O)N1CCc2cc(S(=O)(=O)CCC(=O)N3CCN(c4ccccc4F)CC3)ccc21,-15.1%,–
FC(F)(F)c1ccccc1-c1cc(NCc2ccccc2)ncn1,–,7.31 µM (active)
NC(=O)C1CCN(C(=O)CC2C(=O)NCCN2Cc2cccc(Oc3ccccc3)c2)CC1 (stereo unspecified),3.56%,–
CCOC(CNC(=O)C1CCN(S(=O)(=O)c2ccc3nc4c(c(C(=O)O)c3c2)CC(C)CC4)CC1)OCC (stereo unspecified),5.36%,–
CCOc1ccc(-c2noc(CCC(=O)NC3CCCC3)n2)cc1OC,3.5%,–
CCc1ccccc1NC(=O)NCCN1CCCCC1,-12.2%,–
Fc1ccc2[nH]c3c(N4CCSCC4)ncnc3c2c1,–,11.6 µM (active)

SMILES,"activity change, negative = growth inhibition",Potency
O=S(=O)(Nc1ccc(-n2cnnn2)cc1)c1ccc(Cl)cc1,1.72%,–
c1ccc(C2c3[nH]c4ccccc4c3CCN2Cc2cccn2-c2cccnc2)nc1 (stereo unspecified),-17.5%,–
O=C(CSc1ncnc2sccc12)NC1CCS(=O)(=O)C1 (stereo unspecified),8.81%,–
CCOC(=O)N1CCN(C(=O)C2CCCN(c3ncnc4c3sc3cccc(F)c34)C2)CC1 (stereo unspecified),-104%,–
COc1cc(C(=O)Nc2cc(C(F)(F)F)ccc2N2CCOCC2)ccc1O,-4.87%,–
CN(C(=O)c1c(Cl)cnn1C)C12CC3CC(CC(C3)C1)C2,6.33%,–
Cc1ccc(C(=O)CSc2nnc(Cn3nnc4ccccc43)n2C)cc1,-21%,–
COCCN1C(=O)N[C@@H](CCc2ccccc2)[C@H](C(C)=O)[C@H]1C,-26.2%,–
CC(C)C(=O)NCC(c1cccs1)S(=O)(=O)c1ccc(F)cc1 (stereo unspecified),-12.7%,–
Cc1ccc2c(c1)N(CC(=O)N1CCC(C)CC1)C(=O)c1cccnc1O2,1.35%,–
CCOC(=O)c1ccccc1N1C(=O)C2Sc3[nH]c(=O)sc3C(/C=C/c3ccccc3)C2C1=O (stereo unspecified),–,18.4 µM (active)
O=C(COc1ccc(Cl)cc1)Nc1ccc2c(c1)OCO2,1.5%,–
CCOC(=O)c1ccccc1NS(=O)(=O)c1c(C)nc2sccn2c1=O,-6.93%,–
O=C(C(=O)N1CCOc2ccc(CN3CCN(Cc4ccccn4)CC3)cc2C1)c1ccccc1,6.37% [at 9.04 µM],–
COc1cc(/C=C2/C(=O)ON=C2C)ccc1OCc1ccccc1F,–,11.6 µM (active)
CN(CCc1ccccn1)C(=O)c1ccc(OC2CCN(Cc3ccccn3)CC2)cc1,-2.64%,–
CC(=O)Nc1ccc(NC(=O)CSc2nnc(COc3ccccc3C)n2CC2CCCO2)cc1 (stereo unspecified),-5.96%,–
COCCNc1ncnc2c1ncn2[C@H]1CN(Cc2ccc(OC)cc2)C[C@@H](CO)O1,0.682%,–
CCOC(=O)c1cccc(NC(=O)c2ccc(F)cc2F)c1,-29.8%,–
COc1cc2c(C(=O)O)c(C)n(C)c2c2ccccc12,-17.2%,–
C/C=C/C(=O)OCc1csc(CC(=O)Nc2ccccc2C)n1,-11.6%,–
Cc1ccc(-c2ccc(/C=N/NC(=O)CN3CCOCC3)o2)cc1[N+](=O)[O-],–,23.1 µM (active)

SMILES,"activity change, negative = growth inhibition",Potency
COc1ccc(OCCCn2c(C)nc3cc(C)c(C)cc32)cc1,–,11.6 µM (active)
CCOC(=O)C1CCCN(C(=O)c2ccc(CS(=O)(=O)c3ccc(Br)cc3)o2)C1 (stereo unspecified),-16.8%,–
CN(C)NC(=O)C(NC(=O)c1ccc(N)cc1)C12CC3CC(CC(C3)C1)C2 (stereo unspecified),1.22%,–
COc1ccc(S(=O)(=O)N2CCOC2CNC(=O)C(=O)NCc2ccncc2)cc1C (stereo unspecified),-28.4%,–
COc1ccc([N+](=O)[O-])cc1N(CC(O)CN(CC(C)C)CC(C)C)S(=O)(=O)c1ccc(C)cc1 (stereo unspecified),–,25.9 µM (active)
Cc1ccccc1CN1CCN(CC(=O)NCc2ccccn2)C1=O,7.35%,–
CCSCc1nc(N)nc(NCCc2ccccc2)n1,-6.97%,–
CSCCC(NC(=O)c1ccc(Cl)cc1Cl)C(=O)NNC(=O)c1csc(N2CCOCC2)n1 (stereo unspecified),4.89%,–
Cc1c(CCNC(=O)c2ccc(C(F)(F)F)cc2)sc2nc(-c3ccc(F)cc3)nn12,-7.8%,–
O=C(N/N=C/c1ccoc1)c1ccc(Cl)cc1Cl,-6.06%,–
O=C(O)CSCc1ccc(C(=O)O)o1,-5.59%,–
O=C(NCCCNC(=O)c1ccccc1Cl)c1cnccn1,14.9%,–
Cc1occc1-c1nnc(SCC(=O)NC2CCCCC2)o1,-8.72%,–
CN(C)CCCN(C(=O)c1ccc(S(=O)(=O)N2CCCCCC2)cc1)c1nc2ccc(Br)cc2s1,–,11.6 µM (active)
[2H]C(CCOS(N)(=O)=O)c1ccccc1 (stereo unspecified),-11.5%,–
COC(=O)c1ccc(COC(=O)C2CCN(S(=O)(=O)c3c(Cl)cccc3Cl)CC2)o1,12.1%,–
O=C(NC1CCCCC1)c1ccc(Cn2c(SCc3ccccc3)nc3cccnc32)cc1,-23.4%,–
COC(=O)CCCCC1=CCC2C(=O)C=C(O)C2C1 (stereo unspecified),-19.3%,–
CCCN(CCC)CC(O)COc1ccccc1C(=O)Nc1ccccc1 (stereo unspecified),-16.1%,–
CCCCn1c(N)c(N2CCOCC2)c(=O)n(CC(=O)NCCc2ccccc2)c1=O,16.5%,–
CCc1ccc(CN(C)C(=O)C2CCC(=O)N(Cc3cccc(OC)c3)C2)nc1 (stereo unspecified),-25%,–
N/C(=N\OC(=O)Nc1ccc(Cl)c(Cl)c1)c1ncc(C(F)(F)F)cc1Cl,-26.8%,–
